In this assay the target is Polyunsaturated fatty acid lipoxygenase ALOX15 (Homo sapiens) (UniProt P16050). The assay can be described thus: Counterscreen qHTS for inhibitors of human arachidonate 12S-lipoxygenase (ALOX12): ALOX15 Assay. The procedure, abridged:
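Purified human ALOX15 (15hLO-1) at 40 nM in 25 mM HEPES, 0.01% Triton X-100, pH 7.5, preincubated with compound 15 min at RT. Then 50 uM arachidonic acid for 30 min; hydroperoxide detected by Fe-xylenol orange as the 573/405 nm absorbance ratio.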
In general terms: The purpose of a counterscreen is to sort out artefacts and off-target activity.

Results filed as inconclusive are left out. Calls of active or inactive are those of the source. Calls come from the whole dose curve; as a rule, active = well fitted curve in the direction sought with a large enough effect; inconclusive = small, poorly fitted or top-dose-only effect, or another doubt; inactive = no such curve, though single readings can be large or run the other way.

Sequence of Polyunsaturated fatty acid lipoxygenase ALOX15 (Homo sapiens) (P16050 whole entry, looked up): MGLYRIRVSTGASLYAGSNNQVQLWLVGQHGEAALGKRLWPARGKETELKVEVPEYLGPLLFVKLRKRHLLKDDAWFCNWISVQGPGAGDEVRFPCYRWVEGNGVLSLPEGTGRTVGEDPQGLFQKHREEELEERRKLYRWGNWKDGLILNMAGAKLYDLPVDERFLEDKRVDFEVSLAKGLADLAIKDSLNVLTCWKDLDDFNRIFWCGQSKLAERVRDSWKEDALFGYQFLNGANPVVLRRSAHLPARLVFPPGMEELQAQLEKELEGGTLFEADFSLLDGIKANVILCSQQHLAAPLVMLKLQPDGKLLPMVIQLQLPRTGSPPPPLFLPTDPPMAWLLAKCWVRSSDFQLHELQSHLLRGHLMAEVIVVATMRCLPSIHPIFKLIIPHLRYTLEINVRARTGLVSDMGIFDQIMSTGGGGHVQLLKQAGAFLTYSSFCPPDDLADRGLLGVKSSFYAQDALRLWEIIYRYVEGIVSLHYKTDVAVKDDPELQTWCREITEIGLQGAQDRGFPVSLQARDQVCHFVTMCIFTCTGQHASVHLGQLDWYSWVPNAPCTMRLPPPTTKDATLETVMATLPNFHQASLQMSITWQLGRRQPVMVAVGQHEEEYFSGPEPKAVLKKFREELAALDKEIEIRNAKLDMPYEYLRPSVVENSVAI

Regarding `COc1ccc(OC2CN(Cc3cccc4ccccc34)C2)cc1`, the call was inactive.
For `CC(=O)NCCC(=O)N1Cc2ccccc2CC2(CCCN(CC3CCNC3)C2)C1` (centres undefined), the result was inactive.
The value for `Cn1nc(C2CCCN2)c2c(C(=O)NCc3cccs3)cc(C3CC3)nc21` (centres undefined) was “inactive”; that for `O=Cc1ccc(-c2cncc(C(=O)O)c2)cc1` was “inactive”.

(Values after PubChem BioAssay AID1671192 (National Center for Advancing Translational Sciences (NCATS), 2021).)
